Measured values from PubChem BioAssay (NCI).
Compounds without any hit were thinned out: in the full panel of roughly 83,000, 20% have a hit.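 In brief: 96-well plates, 48 h treatment, single concentration, percent growth endpoint.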 Unmarked numbers belong to inactive results. Calls of active or inactive are those of the source. Rule for the calls: active = growth percent below 10; inactive = the rest.

Columns and labels:
Assay in all cases: NCI-60 one-dose screen, 48 h (100 = growth as untreated, 0 = no growth, -100 = all killed)
Conditions in all cases: 10 µM unless noted
NCI-H23 lung = system: NCI-H23 lung
NCI-H226 lung = system: NCI-H226 lung
NCI-H322M lung = system: NCI-H322M lung
HOP-62 NSCLC = system: HOP-62 NSCLC
NCI-H460 lung = system: NCI-H460 lung
HOP-92 NSCLC = system: HOP-92 NSCLC
NCI-H522 lung = system: NCI-H522 lung
A549/ATCC NSCLC = system: A549/ATCC NSCLC
786-0 renal = system: 786-0 renal
COLO 205 colon = system: COLO 205 colon
DU-145 prostate = system: DU-145 prostate
MALME-3M melanoma = system: MALME-3M melanoma
MDA-MB-231 breast = system: MDA-MB-231 breast
SF-268 CNS = system: SF-268 CNS
SF-295 CNS = system: SF-295 CNS
SF-539 CNS = system: SF-539 CNS
UACC-257 melanoma = system: UACC-257 melanoma
M14 melanoma = system: M14 melanoma
K-562 leukemia = system: K-562 leukemia
RXF 393 renal = system: RXF 393 renal

Row | Structure (SMILES) | growth (NCI-H23 lung) | growth (NCI-H226 lung) | growth (NCI-H322M lung) [%] | growth (HOP-62 NSCLC) | growth (NCI-H460 lung) | growth (HOP-92 NSCLC) | growth (NCI-H522 lung) | growth (A549/ATCC NSCLC) | growth (786-0 renal) | growth (COLO 205 colon) | growth (DU-145 prostate) | growth (MALME-3M melanoma) | growth (MDA-MB-231 breast) | growth (SF-268 CNS) | growth (SF-295 CNS) | growth (SF-539 CNS) | growth (UACC-257 melanoma) [%] | growth (M14 melanoma) | growth (K-562 leukemia) | growth (RXF 393 renal)
1 | O=C(O)C(Cl)(Cl)C(F)(F)F | 100% | 106% | 106 | 111% | 102% | 95.1% | 102% | 106% | 99.1% | 124% | 108% | 105% | 102% | 99.3% | 99.9% | 102% | 105 | 105% | – | –
2 | ClCCN(CCCl)c1ccc(/C=N\N=C\c2ccc(N(CCCl)CCCl)cc2)cc1 | 62% | 28.9% | 74.2 | 39.1% | 14.7% | 76.7% | 11.1% | 13.6% | 31.7% | 37.4% | 42.4% | 109% | 64.9% | 40.7% | 10.7% | 1.3% (active) | 31 | 12.9% | – | –
3 | Cc1cc(N(CCCl)CCCl)ccc1/C=N\NC(=O)c1ccncc1 | 87.8% | -7.98% (active) | 113 | 79.4% | 25.9% | 97% | 101% | 78.4% | 82.5% | 98% | 82.4% | – | 96.4% | 70.7% | 56.2% | 60.3% | 79.8 | 90.4% | 85.2% | 91.7%
4 | COc1ccc(/C=C\c2cc(OC)c(OC)c(OC)c2)cc1NC(=O)/C=C/c1cc(OC)c(OC)c(OC)c1 | 25.7% | 46.8% | 55.1 | 45.5% | 55.2% | 55.5% | 34.3% | 56.6% | 39.9% | 42.1% | 95.2% | 58% | 63.9% | 61.1% | 12.5% | 44.5% | 70.6 | 31.6% | – | 1.99% (active)
5 | O=NNc1ccccn1 | 79.4% | 91.1% | 126 | 90.3% | 41.7% | 92.1% | 64.3% | 95.1% | 106% | 95.8% | 5.33% (active) | – | 91.2% | 91.1% | 96% | 94.3% | 94.9 | 87.3% | 77.7% | 83.8%
6 | COc1ccc(/C=C/c2cc(OC)c(OC)c(OC)c2)cc1NC(=O)/C=C/c1ccc(F)cc1 | 6.1% (active) | 36.6% | 55.5 | 24.9% | 14.6% | 93.1% | -8.36% (active) | 38% | 37.8% | -26.3% (active) | 10.1% | 42.7% | 56.1% | 45.2% | -2.11% (active) | -0.885% (active) | 59.3 | 13.4% | – | -19.1% (active)
7 | ClCCN(CCCl)c1ccc(-n2cnc3c(Cl)ncnc32)cc1 | -69% (active) | 97.5% | 58.7 | 87% | 47.8% | -1.92% (active) | -76.9% (active) | 85.2% | 106% | 65.8% | 21.9% | – | 62.9% | -11.9% (active) | 87% | 115% | 49.7 | 33.3% | -2.07% (active) | -57.2% (active)
8 | Cc1c2cc(Cl)c3ccccc3c2c[n+]2ccccc12 | 47.8% | 43.5% | 31.3 | 12.3% | 55.7% | 75.4% | 17.1% | 40.5% | 16.1% | 56.1% | 78.3% | -16.2% (active) | 82.5% | -36.3% (active) | 18.3% | 26.3% | – | 47.5% | – | –
9 | O=P(N1CC1)(N1CC1)N1CCc2ccccc21 | 103% | 105% | 108 | 105% | 63.3% | 115% | 109% | 101% | 106% | 117% | 112% | 109% | 104% | 103% | – | 105% | 110 | 104% | – | 109%
10 | CC(=O)OC[C@]1(C)C=C2C(=O)[C@](C)(O)C3(CC3)C(C)=C2[C@H]1OC(=O)N(C)CCN(C)C(=O)OC(C)(C)C | -17.8% (active) | 24.7% | 12.4 | -19.9% (active) | 0.38% (active) | -13.4% (active) | -47% (active) | 4.55% (active) | 0.73% (active) | -66.8% (active) | 3.6% (active) | -44% (active) | 4.31% (active) | 7.08% (active) | 6.27% (active) | -37.1% (active) | 33.7 | -29.4% (active) | – | -68.2% (active)
11 | Cc1cc(NC(=O)NCc2ccc(N3C(N)=NC(N)=NC3(C)C)cc2)ccc1S(=O)(=O)F | 29.2% | 101% | 54.7 | 23.4% | 4.48% (active) | 88.9% | 16.5% | -3.03% (active) | 26.2% | 29.3% | 42.7% | 56.9% | 58.5% | 31.6% | 27.9% | 19.5% | – | 29.5% | – | –
12 | NC(=Nc1ccccc1)N[N+](=O)[O-] | 93.7% | 90.1% | 109 | 104% | 105% | 118% | 115% | 107% | 113% | 107% | 111% | 103% | 115% | 102% | 113% | – | 112 | 99.9% | – | 95.2%
13 | CCC(CC)CC1(C)CC2(C)CCOC2OO1 (stereo not given) | 102% | 99% | 109 | 97.9% | 108% | 96.2% | 90.9% | 98.9% | 101% | 118% | 107% | 112% | 100% | 110% | 101% | 99.1% | 98 | 115% | – | 111%
14 | Nc1ncnc2n[nH]nc12 | 72.7% | 72.3% | 42.3 | 40% | 95.1% | 77.3% | – | 73.4% | 56.2% | 70.5% | 57% | 55.1% | 74.9% | 81% | 53.5% | 86.8% | 58.1 | 39.8% | 59.6% | 75.8%
15 | O=C1OCCC1Br (stereo not given) | 103% | 103% | 97.7 | 105% | 105% | 85.6% | – | 99.8% | 106% | 120% | 106% | 97.8% | 103% | 108% | 105% | 95.6% | 83 | 109% | 80.9% | 114%
16 | COP(=O)(OC)C(O)c1ccc(Cl)cc1 (stereo not given) | 98.8% | 102% | 84.2 | 104% | 103% | 98.1% | – | 98.3% | 101% | 102% | 97.9% | 101% | 123% | 94.6% | 100% | 103% | 99.7 | 96.4% | 117% | 108%
17 | C[C@]12CCc3sc(-c4cccc(F)c4)nc3C1=CC[C@@H]1[C@@H]2CC[C@]2(C)C(=O)CC[C@@H]12 | 62.7% | 65.8% | 69.3 | 50.5% | 53.9% | 74.3% | – | 55% | -10.1% (active) | 44.5% | 22.9% | 37.6% | 62% | 52.4% | -18.9% (active) | -33.4% (active) | 77.4 | 57.4% | 7.01% (active) | -22.5% (active)
